In PubChem BioAssay AID1259397 (Fisher Drug Discovery Resource Center, 2018):
Values joined by “and” are separate entries in the source; they are usually repeats but may differ in a detail not shown here. Identical values can stand only once. The campaign covered roughly 130,000 compounds. About 230 (0.18%) were called active.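 How the source made its calls: active means inhibition of cGAS enzyme activity at or above 60%; inactive means the rest.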 The list comes from a sample in which actives are over-represented; it also holds similar structures and randomly drawn compounds.

target: Cyclic GMP-AMP synthase (Mus musculus) (UniProt Q8C6L5); test: inhibitors of Mus musculus cyclic GMP-AMP synthase, initial high-throughput assay, cell-free, RapidFire MS (AID 1259397); conditions: recombinant mouse cGAS, cGAMP by RapidFire MS; at 12.5 µM; active compounds read high;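 further: enzyme stimulated by 45 bp dsDNA with ATP and GTP substrates; cGAMP share of summed cGAMP plus half ATP and half GTP signals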
Sequence (Q8C6L5 whole entry, looked up): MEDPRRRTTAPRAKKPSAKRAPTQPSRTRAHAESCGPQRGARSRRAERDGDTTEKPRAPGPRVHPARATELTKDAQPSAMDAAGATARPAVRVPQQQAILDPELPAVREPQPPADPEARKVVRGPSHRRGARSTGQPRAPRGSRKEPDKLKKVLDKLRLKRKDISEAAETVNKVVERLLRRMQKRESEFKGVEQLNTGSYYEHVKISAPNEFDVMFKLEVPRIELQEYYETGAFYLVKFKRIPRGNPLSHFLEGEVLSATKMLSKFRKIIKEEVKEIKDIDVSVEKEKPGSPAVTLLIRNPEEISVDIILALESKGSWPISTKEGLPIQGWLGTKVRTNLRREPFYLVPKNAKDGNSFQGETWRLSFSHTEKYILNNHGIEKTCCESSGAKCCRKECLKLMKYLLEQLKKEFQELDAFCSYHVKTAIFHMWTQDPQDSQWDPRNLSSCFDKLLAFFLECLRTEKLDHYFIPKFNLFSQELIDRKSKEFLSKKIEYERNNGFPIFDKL

inhibition, inactive:
CC(C)c1cc(C2CCN(C(=O)CN3CCOC3=O)CC2)[nH]n1 -25.2%
COc1ccc(NC2CCCN(c3nc(C(F)(F)F)nc(C)c3C)C2)cc1 (stereo not drawn) -21.1%
CC1C(=O)SC2(CCCCC2)N1c1ccc(Cl)cc1 (stereo not drawn) -10.1%
O=C(CCOc1ccccc1)N1CC(c2ccncc2)C1 -7.26%
COc1ccc(C(=O)NC2CC2)cc1OC1CCN(C/C=C/c2ccccc2)CC1 -2.34%
O=S(=O)(c1ccc(Oc2nc(C(F)(F)F)nc3ccccc23)cc1)N1CCOCC1 -25.2%
N#CC(Cc1ccccc1)NC(=O)/C=C/c1ccccc1Br (stereo not drawn) 8.15%
CCc1ccc(C(=O)NNC(=S)Nc2sc(CC)cc2C(=O)OC)s1 -2.22%
CCC1(C)Cc2ccccc2-c2nc3[nH][nH]c(=S)n3c(=O)c21 (stereo not drawn) 15%
COc1ccc(OC)c(NC(=O)C(C)N2CCN(Cc3ccc(Cl)s3)CC2)c1 (stereo not drawn) -4.59%
Cc1cccc(NCCNC(=O)c2oc(Br)cc2C)n1 -6.38%
COc1cc2c(cc1CNC1CCN(Cc3ccccc3)C1)OC(C)C2 (stereo not drawn) -13.3%
Cc1noc(C)c1C(=O)N1CCC1(C)C(=O)NS(=O)(=O)c1ccc(C#N)cc1 (stereo not drawn) -9.56%
CCC(c1nnc(SC(C)C(N)=O)n1Cc1ccccc1)N(C)C (stereo not drawn) -4.22%
CCC(c1ccccc1)C1(O)OC(=O)c2ccccc21 (stereo not drawn) -3.91%
C=CC[C@H]1CC(C)=C[C@H](CC=C)N1C(=O)c1cnc2cccc(C)n2c1=O -2.04%
Cc1ccc(C)c(CNc2cccc(C(=O)N3CCC(O)CC3)c2)c1 -8.84%
CC(C)C(NC(=O)c1ccco1)C(=O)N1CC(C)(C)C1(C)C (stereo not drawn) -1.92%
CC(C)(C)n1ncc2c(=O)n(NC(=O)c3ccc(C(F)(F)F)cc3)cnc21 -4.85%
CC(Cn1ccnc1)NS(=O)(=O)c1ccccc1 (stereo not drawn) -2.43%
NC(=O)c1cc(NC(=O)N2CCCCCC2c2ccco2)ccc1F (stereo not drawn) -5.95%
O=C(O)c1cc(-c2ccccc2)nn1-c1ccc(Cl)cc1 -1.5%
CCC(CC)S(=O)(=O)NC(=O)c1c(C)nn(CC)c1Cl -36.3%
CC(C(=O)N1CCCC1)N1CCOC(CN(C)C)C1 (stereo not drawn) -1.48%
CCOc1ccc(CNC(=O)Cc2sc(=S)[nH]c2C)cc1F -6.57%
CCO[C@H]1COC[C@@H]1NCC(=O)Nc1ccc(Cl)c(OC)c1 -5.39%
Cc1ccc(OCc2nc(C(=O)NC3CC(C)(C)NC(C)(C)C3)cs2)cc1 -17.3%
Cc1ccc(NC(=O)C(C)N2CCCC(C(F)(F)F)C2)cc1 (stereo not drawn) -5.21%
C#CC(CC)(CC)NC(=O)c1ccc(S(C)(=O)=O)cc1 1.64%
Cc1nn(C)c(C)c1C(=O)N(C)Cc1ccc(Cl)cc1 -0.861%
CN(C(=O)c1ccc(=O)[nH]n1)C1c2ccccc2-c2ccccc21 -2.89% and -15.8%
CCOc1ccc(Cl)cc1S(=O)(=O)N1CCN(CCO)CC1 -1.81%
Cc1cn2c3c(=O)n(CCc4ccccc4)c(=O)n(C)c3nc2n1CCOCCO -7.78%
O=C(Cn1ccc(=O)c2ccccc21)Nc1cc(Cl)ccc1C(=O)N1CCCC1 -4.35%
CCC1=NOC(C(=O)NCCn2c(C)cc(C)nc2=O)C1 (stereo not drawn) 0.535%
Cc1ccc(C(=O)NCC(NC(=O)c2ccc(C)nc2)C(C)C)cn1 (stereo not drawn) 3.43%
O=C(CCn1c(=O)oc2cc(Cl)ccc21)N1CCN(c2ccccc2Cl)CC1 -7.84%
Cc1cc(-n2cnnc2)ncc1-c1ccc(O)cc1 -7.05%
COc1ccc(-c2csc(=Nc3cc(OC)cc(OC)c3)n2NC(=O)C(C)Oc2ccc(Cl)cc2C)cc1 (stereo not drawn) 1.02%
O=C1N(CCCc2ccccc2)CCCC12CCN(c1cnccn1)C2 (stereo not drawn) -11%
CN(Cc1cn[nH]c1-c1ccc(F)cc1)C(=O)Cc1c[nH]c2ccccc12 -11.3%
CC(=O)Nc1ccc(Cl)c(C(=O)NC(CCn2ccnc2)c2ccccc2)c1 (stereo not drawn) -10.1%
CC(N)=C(C#N)C(=O)COC(=O)C12CC3CC(CC(Br)(C3)C1)C2 -14%
Cc1ccsc1C(CNC(=O)c1cnn2ccn(C)c12)N(C)C (stereo not drawn) -20.4%
CC(=O)NN=C1CCCc2c(C)cc(C)cc21 23.5%
Cc1ncc(-c2c(-c3ccccc3)ncn2Cc2csc(N)n2)[nH]1 -18.8%
CC1(C(=O)NS(=O)(=O)c2cccc(OC(F)F)c2)CCN1C(=O)COc1ccc(Cl)cc1 (stereo not drawn) -4.55%
CCCCOC1CC(N(C)Cc2ccc(S(=O)(=O)N(C)C)o2)C1(C)C (stereo not drawn) -31.6%
O=C(NCCC(F)(F)F)c1csc(N2CCN(Cc3ccccc3)C2=O)n1 -6.72%
CCn1ccc(C(=O)NCc2cccnc2Oc2ccc(C)nc2)n1 4.9%
COc1ccccc1CNC(=O)CC1C(=O)NCCN1Cc1ccccc1C (stereo not drawn) -7.58%
COc1ccccc1CCc1nnc(CCC(=O)NC(C)CCn2cccn2)o1 (stereo not drawn) 2.62%
CC(CC(=O)Nc1ccc(F)cc1)n1cncn1 (stereo not drawn) -11%
COc1ccc(NC(C)=O)cc1S(=O)(=O)Oc1ccc2c(c1)CCC2 -14.7%
COc1cc(CNC(C)(C)CO)ccc1OCC(=O)Nc1ccc(C)cc1 -4.89%
O=C(CCn1cnc2ccccc2c1=O)Nc1cc2c(cc1Br)OCCO2 -1.61%
CCN(Cc1ccncc1)C(=O)C1CCC(=O)N(Cc2ccccn2)C1 (stereo not drawn) -3.05%
Cc1cc2nc(N(CCN3CCOCC3)C(=O)C3COc4ccccc4O3)sc2cc1C (stereo not drawn) -7.12%
